Screens: PubChem BioAssay, National Center for Advancing Translational Sciences (NCATS)
LmPK inhibitor = qHTS Assay for Inhibitors of Leishmania Mexicana Pyruvate Kinase (LmPK); Q27686; AID 1721, 2009; Potency, µM (titrated, usually from 57.5 µM), for the others: top-dose activity change, negative = inhibition, most hits filed as inhibitors; purified LmPK, Kinase-Glo ATP luminescence, 1 h; 290,000 compounds, 0.37% hits; further: on the % scale 0 is the no-effect control and ±100 the full control effect
Target sequence (Q27686 whole entry, looked up): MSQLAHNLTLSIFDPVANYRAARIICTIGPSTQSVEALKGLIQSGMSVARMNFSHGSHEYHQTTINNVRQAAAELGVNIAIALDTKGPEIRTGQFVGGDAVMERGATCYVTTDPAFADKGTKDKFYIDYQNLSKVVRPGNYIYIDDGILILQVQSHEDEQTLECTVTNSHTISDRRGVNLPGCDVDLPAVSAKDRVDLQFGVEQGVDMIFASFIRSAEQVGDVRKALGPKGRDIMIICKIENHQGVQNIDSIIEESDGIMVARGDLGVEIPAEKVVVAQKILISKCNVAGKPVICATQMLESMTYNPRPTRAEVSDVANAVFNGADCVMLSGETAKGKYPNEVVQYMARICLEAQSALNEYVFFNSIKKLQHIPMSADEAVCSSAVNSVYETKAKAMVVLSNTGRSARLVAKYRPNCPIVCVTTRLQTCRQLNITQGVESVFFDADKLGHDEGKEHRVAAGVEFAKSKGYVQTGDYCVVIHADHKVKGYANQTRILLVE
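Purified LmPK (0.1 nM) with 0.5 mM PEP and 0.1 mM ADP in imidazole buffer pH 7.2 with MgCl2/KCl, 1 h at room temperature. ATP formed was read by luciferase luminescence and normalized to no-enzyme and uninhibited controls.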
AMA1-RON2 inh = qHTS for Inhibitors of AMA1-RON; Towards Development of Antimalarial Drug Lead: Primary Screen. Plasmodium falciparum AMA1 (3D7) - RON2 peptide interaction. AlphaScreen AMA1-biotinylated RON2 peptide binding. Potency, µM (series often up to 58.2 µM), inactives show at the top dose activity change, negative = inhibition, usual class: inhibitors. 360,000 compounds, 0.2% hits. AID 720542, 2013;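 further: 0% = vehicle wells and -100% = peptide control; nearly all actives have a fitted effect of over 45% in size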
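AMA1 (3D7) with his tag at 25 nM final met compounds first, then biotinylated RON2 peptide at 25 nM; detection used donor plus acceptor beads, 10 µg/mL apiece, read by AlphaScreen after 30 min at room temperature.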
RE007 growth inh = qHTS Assay for Inhibitors of the HIV-1 protein Vpr | 360,000 compounds, 0.21% hits | Potency, µM (titrated, usually from 92.2 µM), inactives show at the highest dose activity change, negative = less growth, actives largely listed as inhibitors | S. pombe RE007 Vpr strain, BacTiter-Glo ATP luminescence, 24 h; active means well fitted falling curve with a large enough effect; inconclusive means small, poorly fitted or top-dose-only effect; inactive means no such curve, though single readings can be large or run the other way; further: on the % scale 0 is the no-effect control and ±100 the full control effect; nearly all actives have a fitted effect of over 50% in size
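Fission yeast RE007 carrying one integrated HIV-1 vpr copy, seeded at OD 0.01 in PMG+AL medium with 23 nL pinned compound. Grown 24 h at 30 degrees; viability read by BacTiter-Glo luminescence after 5 min.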
NS1 function inh = qHTS Assay for Inhibitors of Influenza NS1 Protein Function; Potency, µM (series often up to 46.1 µM), for inactives: top-dose activity, positive = more growth; 270,000 compounds, 0.4% hits; AID 2326, 2010; calls by dose curve; further: actives are rising curves; nearly all actives have a fitted effect of over 50% in size
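Read-out: OD600 growth recovery of NS1-expressing budding yeast. Cells grown overnight at 30C in -URA glucose medium, washed, resuspended and diluted 1:100 in 2% galactose assay medium, pH 6.0. Same strain lacking NS1 served as positive control.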
Tb PYK inh = qHTS of Trypanosoma Brucei Inhibitors. pyruvate kinase (Trypanosoma brucei), Q57TT1. TbPYK enzyme, Kinase-Glo Plus ATP luminescence, 45 min. Potency, µM (highest dose often 76.8 µM), without a hit: at the top dose activity, negative = inhibition, hits mostly inhibitors. 410,000 compounds, 0.12% hits. AID 624173, 2012; further: on the % scale 0 is the no-effect control and ±100 the full control effect; nearly all actives have a fitted effect of over 50% in size
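Enzyme and substrate buffer are dispensed first and compound is pin-transferred. ADP at 130 uM final then starts the reaction, which runs 45 min at room temperature. Detection reagent is added for 10 min before luminescence is imaged.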
* marks the source's active call; other numbers are inactive results; ? = inconclusive; nt = no result given; ! = a repeat was not active; [ ] = another dose, or the depositor's remark. This is a sample that favours compounds with a hit; in the whole collection about 0.92% have one here. Unless noted, the call rests on the fitted dose curve; in most records, active means well fitted curve in the direction sought with a large enough effect; inconclusive means small, poorly fitted or top-dose-only effect, or another doubt; inactive means no such curve, though single readings can be large; an effect the other way counts as inactive or inconclusive. Potency means the concentration at half of the fitted maximal effect.

SMILES	LmPK inhibitor	AMA1-RON2 inh	RE007 growth inh	NS1 function inh	Tb PYK inh
Cc1noc(C)c1S(=O)(=O)N1CCc2nc(-c3ccccc3)c3c(c2C1)CO[C@@H](C)C3	-1%[11.5 µM]	nt	nt	nt	nt
OCC(O)COc1ccc(Cl)cc1 (stereo unspecified)	nt	nt	nt	nt	0%
Cc1ccc(C(=O)Nc2ccc(Cl)cc2C(=O)c2ccccc2)cc1	nt	-9%	-10%	nt	0%
CCCCCCCCCCCCCCCCCC(=O)NCC(COP(=O)([O-])OCC[N+](C)(C)C)OCC (stereo unspecified)	nt	nt	nt	-41%	nt
O=C(Nc1ccccn1)c1cc2ccccc2o1	10µM*	6%	?	-11%	?
Cc1ccc(NC(=O)c2cc(N3C(=O)C=CC3=O)ccc2N2CCOCC2)cc1	38%	3%	8.9µM*	-43%	22µM*
O=C(NN=C1CCCC1)c1n[nH]c2c1CCC2	-16%	30%	2%	-1%	-7%
Cn1c(N=Nc2ccc(N3CCOCC3)cc2)[n+](C)c2ccccc21	11µM*	?	18µM*	-1%	?
CCOC(=O)c1c(N2C(=O)C=CC2=O)sc(C)c1C	?	-1%	13µM*	-32%	25µM*
Cc1ccccc1N=Nc1ccc(O)c2ncccc12	-1%	26%[11.6 µM]	6%	-16%	-19%
Cc1[nH]c(=S)c(C#N)c(-c2ccccc2)c1C(=O)Nc1ccccc1	13%	85%	15%	0%	?
CCOC(=O)c1cnc2ccc(C)cc2c1Nc1ccc(N2CCOCC2)cc1	0%	14µM*	-20%	-26%	-4%
S=c1[nH]nc(-c2ccc3c(c2)OCO3)n1-c1ccccc1	7.1µM*	12%	21%	29%	?
Cc1ccc(/C=N/NC(=O)c2ccc(-c3ccccc3)cc2)o1	0%	19%	-18%	-42%	-2%
COC(=O)C1=C(C(=O)OC)[C@@H]2N(C)c3ccc(OC)cc3[C@@]23C[C@@H](C(=O)OC)N(S(=O)(=O)c2ccc(C(F)(F)F)cc2)C3=N1	6%[11.5 µM]	nt	nt	nt	nt
COc1ccccc1N1CCN(C(c2ccc(N(C)C)cc2)c2nnnn2CCc2ccccc2)CC1 (stereo unspecified)	3%	20µM*	13%	11%	2%
S=c1[nH]nc(-c2cc(-c3ccsc3)n[nH]2)n1-c1cccc2ccccc12	-11%	14%	8%	nt	?
CCOc1ccc(N2C(=O)CC(Sc3nnnn3-c3ccccc3)C2=O)cc1 (stereo unspecified)	8%	-4%	32µM*	nt	-28%
Cc1nc2nc(-c3cccs3)cn2nc1C	28µM*	64%	?	-14%	-14%
O=[N+]([O-])c1ccc(C=Nc2cccc3ccccc23)s1	1%	-29%	22µM*	-44%	-13%
CC(C)c1ccc(S(=O)(=O)Nc2ccc3oc4c(c3c2)C(=O)CC(C)(C)C4)cc1	nt	nt	nt	nt	0%
Fc1ccc(Nc2nc(SCc3ccccc3F)nc3ccccc23)cc1	nt	nt	nt	nt	-1%
CN(C)c1ccc(N/C=C/C(=O)c2ccco2)cc1	7.1µM*	-4%	-23%	-2%	?
O=C(O)c1ccc2c(c1)C(=O)/C(=C\c1ccco1)C2=O	-29%	-25%	-5%	nt	?
O=C(O/N=C1/CCCc2occc21)c1ccccc1	13µM*	6%	-19%	-46%	-6%
SMILES	LmPK inhibitor	AMA1-RON2 inh	RE007 growth inh	NS1 function inh	Tb PYK inh
COc1ccc2nc(Nc3ccccc3OC)sc2c1	18µM*	5%	?	nt	2%
O=C(Oc1cccc2cccnc12)c1cccc(N2C(=O)C3C4CCC(C4)C3C2=O)c1 (stereo unspecified)	1%	61%	16µM*	-19%	?
O=C(CCCN1CCOCC1)c1ccc2c(c1)OCCO2	-4%	-2%	1%	-5%	2%
CCc1sc(C(C2C(=O)CC(C)(C)CC2=O)C2C(=O)CC(C)(C)CC2=O)cc1[N+](=O)[O-]	-1%	-1%	0%	-2%	25µM*
Cn1cc(S(C)=O)c(=O)c2ccc(F)cc21 (stereo unspecified)	nt	nt	nt	nt	-7%
COc1ccc(CCn2c(-c3ccc(Cl)cc3)n[nH]c2=S)cc1OC	1%	13%	43%	nt	?
N#C/C(C(N)=O)=c1/ccc2c(c1)N1C3=C(CCCC3)CC3CCCCC31N=2 (stereo unspecified)	7.9µM*	?	-22%	-96%	?
O=C(N/N=C/c1ccc(N2CCCCC2)o1)c1ccccc1	-13%	-1%[11.6 µM]	-9%	15%	22µM*
O=C(N/N=C1\CCCc2ccccc21)c1ccccc1Cl	6%	61%	-3%	-3%	-12%
Cc1ccc2c(c1)N(CC(=O)NCC1COc3ccccc3O1)C(=O)CO2 (stereo unspecified)	nt	nt	nt	-3%	nt
Cc1cc(N(C)C)ccc1N=Nc1ccc(N)cc1	nt	14µM*	-18%	nt	-18%
CCCCC(CC(O)COCCC)c1n[nH]c(=S)n1-c1ccccc1 (stereo unspecified)	?	13%	24%	-3%	11µM*
Cc1ccc(C(=O)N2CCc3ccccc32)o1	14µM*	-19%	?	-11%	-29%
CCN1/C(=C/c2ccc3ccccc3[n+]2CCCS(=O)(=O)[O-])C=Cc2cc(C)ccc21	-8%	-10%	-26%	2%	?
CCCCCCCCCCCCCCCC[n+]1ccccc1	nt	11%	16µM*!	nt	0%
O=C(OCc1csc(-c2ccccc2)n1)c1cccs1	-19%	23%	-9%	-76%	-12%
COC(=O)C1=C(C(=O)OC)[C@@H]2N(C)c3ccccc3[C@@]23C[C@@H](C(=O)OC)N(S(=O)(=O)c2ccc(C)cc2)C3=N1	-1%[11.5 µM]	nt	nt	nt	nt
Nc1ccc(N)c(C(=O)O)c1	?	8.9µM*	6%	0%	-20%
CCC(c1ccc(O)c(O)c1)C(CC)c1ccc(O)c(O)c1 (stereo unspecified)	nt	25µM*	-17%	nt	-26%
Clc1ccc2c(SCC3CO3)c3ccccc3nc2c1 (stereo unspecified)	nt	10%	1µM*	nt	-20%
N=C1[C@@H](O)[C@]2(I)c3ccccc3N3C(=N)[C@H](O)[C@@H]4c5ccccc5N1[C@@H]4[C@@H]32	nt	nt	nt	0%	nt
CCOc1ccc(N2C(=O)CC(Sc3nc(C)cc(C)n3)C2=O)cc1 (stereo unspecified)	-2%	-1%	-20%	-7%	4%
CCCCc1nc2c(c3c1C[C@H](C)OC3)CN(C(=O)c1cc(I)ccc1F)CC2	-2%[11.5 µM]	nt	nt	nt	nt
